Source: PubChem BioAssay (NCATS)
Where “and” joins values, the source holds several entries; their conditions need not be identical. Identical values can stand only once. Records with an inconclusive call do not appear. Calls of active or inactive are those of the source. Unless noted, the call rests on the fitted dose curve; in most records, active means well fitted curve in the direction sought with a large enough effect; inconclusive means small, poorly fitted or top-dose-only effect, or another doubt; inactive means no such curve, though single readings can be large; an effect the other way counts as inactive or inconclusive.

Assays:
[1] = target: Single-stranded DNA cytosine deaminase (Homo sapiens) (UniProt Q9GZX7); assay: Validation qHTS assay for inhibitors of Activation Induced Cytidine Deaminase (AID): AID signal (AID 1347429); further: potency means the concentration at half of the fitted maximal effect
Chain of Single-stranded DNA cytosine deaminase (Homo sapiens) (Q9GZX7 whole entry, looked up): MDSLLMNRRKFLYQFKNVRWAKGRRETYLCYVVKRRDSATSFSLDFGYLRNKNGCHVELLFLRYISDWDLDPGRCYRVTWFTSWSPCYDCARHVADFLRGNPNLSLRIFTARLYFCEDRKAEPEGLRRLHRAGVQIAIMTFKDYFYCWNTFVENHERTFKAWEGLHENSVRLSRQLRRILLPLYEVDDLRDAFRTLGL
In short: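 AID+UDG coupled FRET deamination; cpds up to 114 uM final; DJC20/DJC23 substrate, 4 hr RT; NaOH stop, 30 min RT; read Ex 540/Em 590.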

[2] = Primary qHTS for inhibitors of La Crosse Virus (LACV) - induced cell death in SH-SY5Y cells (AID 1508616);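 further: top concentration of the series differs between compounds; 0% = infected DMSO wells and 100% = uninfected DMSO wells; higher means more rescue of cells from virus-induced death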
In short: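 Cytopathicity rescue screen: compounds pinned onto SH-SY5Y cells, which are then infected with LACV (MOI 0.01) and held 6 days at 37C. Percent activity is scaled between infected DMSO control and uninfected DMSO control.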

[3] = target: Calcium and integrin-binding protein 1 (Homo sapiens) (UniProt Q99828); assay: Validation qHTS for Identification of Calcium Integrin Binding protein 1 (CIB1) Competitor (AID 1508618); further: on the % scale 0 is the no-effect control and ±100 the full control effect
Chain of Calcium and integrin-binding protein 1 (Homo sapiens) (Q99828 whole entry, looked up): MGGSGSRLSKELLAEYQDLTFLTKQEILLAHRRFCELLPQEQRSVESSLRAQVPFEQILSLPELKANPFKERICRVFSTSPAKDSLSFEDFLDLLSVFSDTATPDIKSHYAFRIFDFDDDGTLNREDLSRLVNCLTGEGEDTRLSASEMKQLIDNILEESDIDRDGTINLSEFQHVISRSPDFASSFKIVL
In short: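 Displacement of FITC-alphaIIb peptide (100 nM) from CIB1-GST (1 uM) is monitored by polarization in quantitative HTS format; buffer carries 5 mM CaCl2 and 125 mM NaCl at pH 7.4, incubations are at room temperature.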

[4] = target: Calcium and integrin-binding protein 1 (Homo sapiens) (UniProt Q99828); assay: Primary qHTS for Identification of Calcium Integrin Binding Protein 1 (CIB1) Competitor (AID 1508620);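 further: GST tagged CIB1 binding a fluorescein labelled alphaIIb integrin peptide tracer; top concentration of the series differs between compounds; on the % scale 0 is the no-effect control and ±100 the full control effect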
In short: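 Fluorescence polarization competition: CIB1-GST (1 uM final) preincubated with compound 15 min at room temperature, then FITC-labeled alphaIIb peptide (100 nM final) added for another 15 min. Polarization read at Ex 480/Em 540.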

[5] = A High-Content qHTS Against Drug Library for the Identification of Small Molecules that Inhibit DYT1 Early Onset Primary Dystonia-Associated Cell Pathology (AID 1645839; calls by dose curve; further: potency means the concentration at half of the fitted maximal effect)
In short: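 Induced EGFP-delE TorsinA cells are imaged after 48 h of compound treatment. Punctate fusion-protein distribution gives the %pathology value, while nuclei counts flag toxicity. Wild-type EGFP-hTOR1A cells define the normal pattern.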

[6] = Counterscreen qHTS for small molecule stabilizers of the endoplasmic reticulum resident proteome: GLuc-NoTag assay (AID 1508627); further: potency means the concentration at half of the fitted maximal effect
In short: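 Secreted GLuc lacking the SERCaMP modification is measured in SH-SY5Y cells exposed to compound for 19 h and then to thapsigargin (100 nM, 4 h) to deplete ER calcium; hits retested at 11 concentrations, up to 76.6 uM.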

[7] = Confirmatory qHTS for small molecule stabilizers of the endoplasmic reticulum resident proteome: Secreted ER Calcium Modulated Protein (SERCaMP) assay (AID 1508628); further: nearly all actives have a fitted effect of over 40% in size; further: potency means the concentration at half of the fitted maximal effect
In short: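 GLuc-SERCaMP-expressing SH-SY5Y cells, pretreated 16 h with compound, are challenged with thapsigargin to empty ER calcium stores; after 4 h, coelenterazine is added directly to the medium and luminescence is imaged.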

[8] = Cell Viability qHTS for small molecule stabilizers of the endoplasmic reticulum resident proteome (AID 1508629); settings: cell viability counter-screen, 100 nM thapsigargin for final 4 h;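 further: compound exposure about 46 h in total before the viability read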; further: potency means the concentration at half of the fitted maximal effect;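 on max response: human SH-SY5Y neuroblastoma cells carrying the GLuc-SERCaMP reporter; on the % scale 0 is the no-effect control and ±100 the full control effect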
[9] = Primary qHTS for small molecule stabilizers of the endoplasmic reticulum resident proteome: Secreted ER Calcium Modulated Protein (SERCaMP) assay (AID 1508630); further: on the % scale 0 is the no-effect control and ±100 the full control effect
In short: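 The SH-SY5Y reporter protocol was run at 3 concentrations up to 38.3 uM (primary) or 11 concentrations (follow-up): 16 h compound, 100 nM thapsigargin for 4 h, then extracellular luciferase luminescence.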

Cc1cc(C(C)(C)C)c(O)c(C)c1CC1=NCCN1
inactive: Potency [1] | Potency [2] | Potency [3] | Potency [4] | Potency [5]

O=c1[nH]cc(F)c(=O)[nH]1
inactive: Potency [1] | Potency [2] | Potency [3] | Potency [4] | Potency [5]

O=C(Nc1ccc([N+](=O)[O-])cc1Cl)c1cc(Cl)ccc1O
inactive: Potency [1] | Potency [2] | Potency [4] | Potency [7] | Potency [9]
active: Potency [6] 3.98 µM | Potency [8] 5.01 µM

CCC1(C)CC(=O)NC1=O (stereo not given)
inactive: Potency [1] | Potency [2] | Potency [3] | Potency [4] | Potency [5]

Cc1ccc(C(=O)Nc2ccc(S(=O)(=O)O)c3cc(S(=O)(=O)O)cc(S(=O)(=O)O)c23)cc1NC(=O)c1cccc(NC(=O)Nc2cccc(C(=O)Nc3cc(C(=O)Nc4ccc(S(=O)(=O)O)c5cc(S(=O)(=O)O)cc(S(=O)(=O)O)c45)ccc3C)c2)c1
active: Potency [1] 11.2 µM | Potency [7] 15.8 µM
inactive: Potency [2] | Potency [4] | Potency [9] | Potency [5]

CC(C)C(=O)Nc1ccc([N+](=O)[O-])c(C(F)(F)F)c1
inactive: Potency [1] | Potency [2] | Potency [3] | Potency [4] | Potency [9] | Potency [5]

CN(C)c1nc(N(C)C)nc(N(C)C)n1
inactive: Potency [1] | Potency [2] | Potency [3] | Potency [4] | Potency [5]

CCOC(=O)C(C)(C)Oc1ccc(Cl)cc1
inactive: Potency [1] | Potency [2] | Potency [3] | Potency [4] | Potency [9] | Potency [5]

Nc1c2c(nc3ccccc13)CCCC2
inactive: Potency [1] | Potency [2] | Potency [3] | Potency [4] | Potency [5]

NCCc1cnc[nH]1
inactive: Potency [1] | Potency [2] | Potency [3] | Potency [4] | Potency [9] | Potency [5]

CCc1cccc2c3c([nH]c12)C(CC)(CC(=O)O)OCC3 (stereo not given)
inactive: Potency [1] | Potency [2] | Potency [3] | Potency [4] | Potency [5]

O=c1c(O)c(-c2ccc(O)c(O)c2)oc2cc(O)cc(O)c12
inactive: Potency [1] | Potency [2] | Potency [4] | Potency [6] | max response [8] -19.3% and 6.63% and -20.3% | Potency [9]

CCOC(=O)c1ncn2c1CN(C)C(=O)c1cc(F)ccc1-2
inactive: Potency [1] | Potency [2] | Potency [3] | Potency [4] | Potency [5]

CNCCCC12CCC(c3ccccc31)c1ccccc12
inactive: Potency [1] | Potency [2] | Potency [3] | Potency [4] | Potency [9]
active: Potency [5] 12.6 µM

CN1C(C(=O)Nc2ccccn2)=C(O)c2ccccc2S1(=O)=O
inactive: Potency [1] | Potency [2] | Potency [3] | Potency [4] | Potency [5]

COc1ccc(C2CNC(=O)C2)cc1OC1CCCC1 (stereo not given)
inactive: Potency [1] | Potency [2] | Potency [3] | Potency [4] | Potency [5]

CC(C)(Oc1ccc(C2CC2(Cl)Cl)cc1)C(=O)O (stereo not given)
inactive: Potency [1] | Potency [2] | Potency [3] | Potency [4] | Potency [5]

Clc1ccc(C(c2ccccc2Cl)C(Cl)Cl)cc1 (stereo not given)
inactive: Potency [1] | Potency [2] | Potency [3] | Potency [4] | Potency [5]

O=c1c(-c2ccc(O)cc2)coc2cc(O)cc(O)c12
inactive: Potency [1] | Potency [2] | Potency [3] | Potency [4] | Potency [9] | Potency [5]

OCCN1CCN(CCCN2c3ccccc3Sc3ccc(C(F)(F)F)cc32)CC1
inactive: Potency [1] | Potency [2] | Potency [4] | Potency [9]

CN1CCN(CCCN2c3ccccc3Sc3ccc(Cl)cc32)CC1
inactive: Potency [1] | Potency [2] | Potency [4]

O=C1N(c2ccccc2)c2ccccc2C1(Cc1ccncc1)Cc1ccncc1
inactive: Potency [1] | Potency [2] | Potency [3] | Potency [4] | Potency [5]

CC1(C)O[C@H]2CC(=O)OC[C@]23[C@H]2CC[C@@]4(C)[C@H](c5ccoc5)OC(=O)[C@H]5O[C@]54[C@]2(C)C(=O)C[C@@H]13
inactive: Potency [4] | Potency [9] | Potency [5]

CN1C2CCC1CC(OC(=O)C(CO)c1ccccc1)C2 (stereo not given)
active: Potency [7] 39.8 µM
inactive: Potency [2] | Potency [3] | max response [8] -15.7% and 13.4%

Nc1nc2c(ncn2COC(CO)CO)c(=O)[nH]1
inactive: Potency [2] | Potency [3] | Potency [4] | Potency [5]

CN(C)C(=N)N=C(N)N
inactive: Potency [2] | Potency [4] | Potency [5]
